Assay results from PubChem BioAssay AID1159580 (chemical genetic matrix, 2015).
About 2,000 (36%) of roughly 5,500 compounds were called active. Inconclusive results (about 18%) are left out. Cut-off read from the data, not from the text of the source: active = normalized growth mostly below about 0.91 (no sharp cut-off); inconclusive = no clear call, values can overlap the other calls; inactive = mostly above about 0.92. The list shows a part of the results.

Experiment: chemical genetic growth profiling, strain panel (AID 1159580);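 note: tested at 20 µM; growth read once vehicle control cultures reached saturation at 30 °C; 1 = growth at the plate median or of vehicle wells; lower values mean less growth of the strain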
Conditions: growth OD

Measured: normalized growth

NNC(=O)c1ccncc1
inactive: S. cerevisiae deletion strains, locus YJR075W, strain HOC1, hits give low values 1.01 | S. cerevisiae deletion strains, locus YKL009W, strain mrt4, hits give low values 0.98 | S. cerevisiae deletion strains, locus YKL068W, hits give low values 0.992 | S. cerevisiae deletion strains, locus YKL085W, strain MDH1 (second series), hits give low values 0.991 | S. cerevisiae deletion strains, locus YKL085W, strain MDH1, hits give low values 0.991 | S. cerevisiae deletion strains, locus YKL160W, strain elf1, hits give low values 1.04 | S. cerevisiae deletion strains, locus YKL190W, strain CNB1, hits give low values 0.992 | S. cerevisiae deletion strains, locus YKR001C, strain vps1, hits give low values 0.993 | S. cerevisiae deletion strains, locus YKR026C, strain gcn3, hits give low values 1.01 | S. cerevisiae deletion strains, locus YKR091W, strain srl3, hits give low values 1 | S. cerevisiae deletion strains, locus YLL001W, strain dnm1, hits give low values 1.03 | S. cerevisiae deletion strains, locus YLL026W, hits give low values 1.03 | S. cerevisiae deletion strains, locus YLL041C, strain sdh2, hits give low values 1 | S. cerevisiae deletion strains, locus YLR027C, strain aat2, hits give low values 1.03 | S. cerevisiae deletion strains, locus YLR039C, strain RIC1, hits give low values 1.05 | S. cerevisiae deletion strains, locus YLR058C, strain SHM2, hits give low values 1.01 | S. cerevisiae deletion strains, locus YLR102C, strain apc9, hits give low values 0.998 | S. cerevisiae deletion strains, locus YLR113W, strain HOG1, hits give low values 1.01 | S. cerevisiae deletion strains, locus YLR221C, strain rsa3, hits give low values 0.986 | S. cerevisiae deletion strains, locus YLR258W, strain gsy2, hits give low values 0.99 | S. cerevisiae deletion strains, locus YLR262C, strain YPT6 (second series), hits give low values 1.03 | S. cerevisiae deletion strains, locus YLR262C, strain YPT6, hits give low values 1.01 | S. cerevisiae deletion strains, locus YLR268W, strain sec22, hits give low values 0.991 | S. cerevisiae deletion strains, locus YLR320W, strain mms22, hits give low values 0.986 | S. cerevisiae deletion strains, locus YLR330W, strain CHS5, hits give low values 1.01 | S. cerevisiae deletion strains, locus YLR342W, strain FKS1 (second series), hits give low values 1.01 | S. cerevisiae deletion strains, locus YLR342W, strain FKS1, hits give low values 1.02 | S. cerevisiae deletion strains, locus YLR357W, strain rsc2, hits give low values 0.998 | S. cerevisiae deletion strains, locus YLR370C, strain arc18, hits give low values 1.02 | S. cerevisiae deletion strains, locus YLR371W, strain rom2, hits give low values 0.988 | S. cerevisiae deletion strains, locus YLR384C, strain iki3, hits give low values 1.01 | S. cerevisiae deletion strains, locus YLR418C, strain cdc73, hits give low values 0.964 | S. cerevisiae deletion strains, locus YML016C, strain PPZ1, hits give low values 1.01 | S. cerevisiae deletion strains, locus YML032C, strain rad52, hits give low values 0.995 | S. cerevisiae deletion strains, locus YML120C, strain ndi1, hits give low values 1.06 | S. cerevisiae deletion strains, locus YML124C, strain tub3, hits give low values 0.988 | S. cerevisiae deletion strains, locus YMR058W, strain fet3, hits give low values 1.04 | S. cerevisiae deletion strains, locus YMR078C, strain ctf18, hits give low values 1 | S. cerevisiae deletion strains, locus YMR125W, strain sto1, hits give low values 1.02 | S. cerevisiae deletion strains, locus YMR129W, hits give low values 1 | S. cerevisiae deletion strains, locus YMR205C, strain PFK2, hits give low values 1.03 | S. cerevisiae deletion strains, locus YMR223W, strain ubp8, hits give low values 0.974 | S. cerevisiae deletion strains, locus YMR231W, strain pep5, hits give low values 0.995 | S. cerevisiae deletion strains, locus YMR307W, strain GAS1, hits give low values 0.997 | S. cerevisiae deletion strains, locus YNL067W, strain RPL9B, hits give low values 0.996 | S. cerevisiae deletion strains, locus YNL071W, strain lat1, hits give low values 0.996 | S. cerevisiae deletion strains, locus YNL153C, strain GIM3, hits give low values 1.01 | S. cerevisiae deletion strains, locus YNL183C, strain NPR1, hits give low values 0.948 | S. cerevisiae deletion strains, locus YNL209W, strain ssb2, hits give low values 1 | S. cerevisiae deletion strains, locus YNL233W, strain BNI4, hits give low values 1.01 | S. cerevisiae deletion strains, locus YNL248C, strain rpa49, hits give low values 0.988 | S. cerevisiae deletion strains, locus YNL250W, strain rad50, hits give low values 0.977 | S. cerevisiae deletion strains, locus YNL271C, strain bni1, hits give low values 0.985 | S. cerevisiae deletion strains, locus YNL298W, strain CLA4, hits give low values 0.986 | S. cerevisiae deletion strains, locus YNL307C, strain MCK1, hits give low values 0.995 | S. cerevisiae deletion strains, locus YNL322C, strain KRE1 (second series), hits give low values 1.02 | S. cerevisiae deletion strains, locus YNR049C, strain mso1, hits give low values 1.01 | S. cerevisiae deletion strains, locus YNR052C, strain pop2, hits give low values 1 | S. cerevisiae deletion strains, locus YOL012C, strain htz1 0.873 | S. cerevisiae deletion strains, locus YOL147C, strain pex11, hits give low values 0.994 | S. cerevisiae deletion strains, locus YOR001W, strain rrp6, hits give low values 1.03 | S. cerevisiae deletion strains, locus YOR061W, strain CKA2, hits give low values 1.02 | S. cerevisiae deletion strains, locus YOR069W, strain VPS5, hits give low values 1 | S. cerevisiae deletion strains, locus YOR070C, strain gyp1, hits give low values 1 | S. cerevisiae deletion strains, locus YOR080W, strain dia2, hits give low values 1.01 | S. cerevisiae deletion strains, locus YOR083W, strain WHI5, hits give low values 1 | S. cerevisiae deletion strains, locus YOR106W, strain vam3, hits give low values 1.04 | S. cerevisiae deletion strains, locus YOR136W, strain idh2, hits give low values 0.998 | S. cerevisiae deletion strains, locus YOR144C, strain elg1, hits give low values 0.994 | S. cerevisiae deletion strains, locus YOR184W, strain ser1, hits give low values 0.981 | S. cerevisiae deletion strains, locus YOR231W, strain MKK1, hits give low values 0.992 | S. cerevisiae deletion strains, locus YOR265W, strain rbl2, hits give low values 1.01 | S. cerevisiae deletion strains, locus YOR270C, strain vph1, hits give low values 1 | S. cerevisiae deletion strains, locus YOR290C, strain snf2, hits give low values 0.965 | S. cerevisiae deletion strains, locus YOR316C, strain cot1, hits give low values 0.997 | S. cerevisiae deletion strains, locus YPL051W, strain arl3, hits give low values 1.02 | S. cerevisiae deletion strains, locus YPL055C, strain LGE1, hits give low values 1.01 | S. cerevisiae deletion strains, locus YPL078C, strain atp4, hits give low values 1.06 | S. cerevisiae deletion strains, locus YPL106C, strain sse1, hits give low values 1.01 | S. cerevisiae deletion strains, locus YPL240C, strain hsp82, hits give low values 1.02 | S. cerevisiae deletion strains, locus YPL256C, strain CLN2, hits give low values 0.966 | S. cerevisiae deletion strains, locus YPR119W, strain clb2, hits give low values 0.987 | S. cerevisiae deletion strains, locus YPR141C, strain kar3, hits give low values 0.99 | S. cerevisiae deletion strains, locus YPR163C, strain tif3, hits give low values 0.987 | S. cerevisiae deletion strains, locus YPR167C, strain met16, hits give low values 0.981 | S. cerevisiae deletion strains, strain wtn01, hits give low values 0.98 | S. cerevisiae strains, strain wild type, hits give low values 1
